Screening data: PubChem BioAssay, National Center for Advancing Translational Sciences (NCATS)
Compounds with a hit are over-represented: about 1.3% of the library has one in this group of screens.
IDH1 R132H inh: qHTS for Inhibitors of mutant isocitrate dehydrogenase 1 (IDH1): qHTS; Potency, µM (doses to about 76.6 µM), actives largely listed as inhibitors; AID 602179, 2012; IDH1-R132H enzyme, NADPH consumption, diaphorase/resazurin fluorescence; Isocitrate dehydrogenase [NADP] cytoplasmic (Homo sapiens), O75874; 390,000 tested, 0.093% active; note: nearly all actives have a fitted effect of over 65% in size
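IDH1-R132H (0.5 ug/mL) preincubated 30 min with compound, then NADPH (0.016 mM) and alpha-KG (2 mM) added; 80 min at RT, pH 7.5. Remaining NADPH coupled via diaphorase/resazurin to fluorescence (540/590 nm); concentration-response curves normalized to no-enzyme control.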
Anesthetic bind: qHTS Assay for Identification of Novel General Anesthetics | Ferritin light chain (Equus caballus), P02791 | 350,000 tested, 0.074% active | apoferritin/1-aminoanthracene competitive binding, fluorescence | Potency, µM (top dose mostly 77.5 µM), most hits filed as inhibitors; note: nearly all actives have a fitted effect of over 20% in size
Target sequence (P02791 2-175 limits assumed): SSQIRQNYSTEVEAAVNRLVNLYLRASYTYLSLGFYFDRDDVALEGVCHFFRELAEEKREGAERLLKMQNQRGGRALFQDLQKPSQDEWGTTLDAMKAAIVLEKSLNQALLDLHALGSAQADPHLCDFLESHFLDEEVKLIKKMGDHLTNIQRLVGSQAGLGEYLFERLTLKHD
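Apoferritin-based anesthetic binding model; compound displacement of fluorescent 1-AMA measured as endpoint fluorescence after 10 minutes at room temperature, scaled to free-ligand and complex controls.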
PKM2 activator: qHTS Assay for Activators of Human Muscle isoform 2 Pyruvate Kinase; 260,000 tested, 0.34% active; purified PKM2, Kinase-Glo ATP luminescence, activation; response scale: 0% is enzyme alone, no compound; Pyruvate kinase PKM (Homo sapiens), P14618; Potency, µM (top dose mostly 57.5 µM), most hits filed as activators; note: nearly all actives have a fitted effect of over 55% in size
Target sequence (P14618 whole entry, looked up, canonical isoform): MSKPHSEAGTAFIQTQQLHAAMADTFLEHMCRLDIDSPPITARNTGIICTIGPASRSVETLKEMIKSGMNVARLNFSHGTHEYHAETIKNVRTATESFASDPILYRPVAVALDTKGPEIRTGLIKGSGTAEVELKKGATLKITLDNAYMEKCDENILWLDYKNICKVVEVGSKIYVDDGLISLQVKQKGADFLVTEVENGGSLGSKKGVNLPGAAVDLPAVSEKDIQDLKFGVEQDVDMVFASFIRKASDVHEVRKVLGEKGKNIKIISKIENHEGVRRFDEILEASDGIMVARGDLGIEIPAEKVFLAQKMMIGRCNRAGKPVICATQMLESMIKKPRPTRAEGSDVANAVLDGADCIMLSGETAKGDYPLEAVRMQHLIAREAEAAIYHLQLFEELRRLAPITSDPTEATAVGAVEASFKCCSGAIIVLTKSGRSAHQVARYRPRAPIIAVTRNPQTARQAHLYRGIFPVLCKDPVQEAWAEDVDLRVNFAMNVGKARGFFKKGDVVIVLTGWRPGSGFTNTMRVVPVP
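Purified hPK-M2 (>95% pure) converted ADP (0.1 mM final) to ATP with 0.5 mM PEP in 50 mM imidazole pH7.2, KCl, MgCl2, Tween 20, BSA; 1 h at room temperature. ATP detected by Kinase-Glo luminescence.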
GALK inh: qHTS Assay for Inhibitors of Human Galactokinase (GALK); P51570; Purified GALK, Kinase-Glo residual ATP luminescence; Potency, µM (doses to about 57.5 µM), most hits filed as inhibitors; 270,000 tested, 0.007% active
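GALK at 5 nM final was combined with compound, 35 uM ATP and 100 uM galactose in HEPES pH8.0 with MgCl2 and DTT. The reaction ran one hour at room temperature before luminescent ATP detection.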
rTrxR1 inhibitor: qHTS Assay for Inhibitors of Mammalian Selenoprotein Thioredoxin Reductase 1 (TrxR1): qHTS; Thioredoxin reductase 1, cytoplasmic (Rattus norvegicus), O89049; recombinant rTrxR1, NADPH fluorescence consumption, selenite substrate; Potency, µM (top dose mostly 114 µM), actives largely listed as inhibitors; 390,000 tested, 1% active; AID 588453, 2011; note: nearly all actives have a fitted effect of over 65% in size
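Rat TrxR1 (90 nM in the dispensed reagent) was pre-reduced with 400 uM NADPH for 5 min at room temperature, then incubated with compound for 15 min. After 400 uM selenite was added, NADPH fluorescence (Ex 340/Em 450 nm) was followed for 8 min.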
TrxR1 substrate: qHTS Assay for Substrates of Mammalian Selenoprotein Thioredoxin Reductase 1 (TrxR1): qHTS | AID 588456, 2011 | 390,000 tested, 0.01% active | Potency, µM (doses to about 114 µM) | Thioredoxin reductase 1, cytoplasmic (Rattus norvegicus), O89049 | purified TrxR1 substrate turnover, NADPH consumption readout; note: nearly all actives have a fitted effect of over 50% in size
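Rat TrxR1, dispensed at 90 nM, was prereduced with 400 uM NADPH (final) for 5 min at ~22 deg C, then incubated with compound 15 min before 400 uM selenite. A first-read NADPH fluorescence drop versus no-compound background flagged substrates.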
Numbers stand for hits; – = inactive; ? = inconclusive; · = no result shown; ! = not confirmed by another sample; [ ] = dose if it differs, or a comment. Calls come from the whole dose curve; as a rule, active = well fitted curve in the direction sought with a large enough effect; inconclusive = small, poorly fitted or top-dose-only effect, or another doubt; inactive = no such curve, though single readings can be large; an effect the other way counts as inactive or inconclusive.

SMILES	IDH1 R132H inh	Anesthetic bind	PKM2 activator	GALK inh	rTrxR1 inhibitor	TrxR1 substrate
O=C(CSc1ncnc2sc3c(c12)CCCCC3)NCc1ccco1	–	?	–	–	?	–
Cc1ccc(-c2nc(CS(=O)(=O)CC(=O)NC3CCCCCC3)c(C)o2)cc1	–	–	–	–	79µM	–
COc1ccc(OC(C)C(=O)NCc2nc(-c3ccc(Cl)cc3)no2)cc1 (configuration not stated)	–	–	·	·	–	–
O=C1C(C2=C(O)c3ccccc3C2=O)=Nc2ccccc21	–	–	–	?	14µM	35µM
N#C/C(=N\Nc1ccc(S(=O)(=O)N2CCOCC2)cc1)C(N)=S	–	–	–	·	–	–
C#CCOCCOCCOCCNc1nc(N2CCN(C(=O)Cn3cc(CCCN=C(N)N)nn3)CC2)nc(N2CCN(C(=O)[C@H]([C@@H](C)O)n3cc(CCCCN)nn3)CC2)n1	–	·	·	·	71µM	–
COc1cc(OC)c(OC)cc1/C=C/c1nccc2ccccc12	·	·	·	·	–	–
COc1cccc(NC(=O)/C=C/c2ccco2)c1	–	–	–	–	–	–
COc1cc(C2SC[C@H]3C(=O)N(c4ccccc4)C(=O)N23)cc(OC)c1OC (some centres not stated)	–	–	·	·	79µM	–
Cc1ccc(/C=C/C(=O)Nc2ccc(S(N)(=O)=O)cc2)o1	–	–	–	–	5.01µM	–
CC1(C(=O)N/N=C/c2ccc([N+](=O)[O-])o2)CC1(Br)Br (configuration not stated)	–	–	–	–	44.7µM	–
O=C(O)c1cccc2c1C(=O)c1ccccc1C2=O	–	–	–	–	–	–
COc1ccc(CCC(=O)N2CCN(S(=O)(=O)c3cccs3)CC2)cc1	–	·	·	·	–	–
CC1=NN(c2ccc(Cl)cc2)C(=O)C1	–	–	–	–	–	–
Cc1cc(=O)n(CC(=O)Nc2ccc(Cl)c(Cl)c2)c(-n2nc(C)cc2C)n1	–	–	·	·	–	–
Cc1cccc(S(=O)(=O)c2c(N)n(Cc3ccco3)c3nc4ccccc4nc23)c1	–	–	22.4µM	–	?	–
Cc1ccc2cc(CN(Cc3ccco3)C(=O)c3ccco3)c3nnnn3c2c1	–	–	15.8µM	–	–	–
O=C(OCC(=O)N1CCN(C(=O)c2ccco2)CC1)c1cc(-c2ccc(Cl)c(Cl)c2Cl)nc2ccccc12	–	–	?	–	–	–
COc1cc(OC)c(/C=C/c2ccncn2)c(OC)c1	·	·	·	·	–	–
CCOC(=O)/C=C/C(=O)Nc1nccs1	–	–	–	–	50µM	–
CC(=C/C(=O)O)/C=C/c1ccco1	–	–	?	·	28.2µM	–
COc1cc([N+](=O)[O-])ccc1-c1ccc(/C=C2\C(=O)ON=C2c2ccccc2)o1	?	·	·	·	7.94µM	–
COc1ccc(NC(=O)CSc2ncn(-c3ccccc3)n2)cc1Cl	–	–	14µM	–	–	–
O=C(Oc1ccc(F)cc1)c1nc(SCc2ccc(F)cc2)ncc1Cl	–	–	·	·	–	–
O=C(N/N=C/c1ccco1)c1cccc(N2CCCC2=O)c1	–	–	–	–	–	–
SMILES	IDH1 R132H inh	Anesthetic bind	PKM2 activator	GALK inh	rTrxR1 inhibitor	TrxR1 substrate
O=S(=O)(Nc1ccc(N2CCOCC2)nn1)c1ccccc1	–	–	14.1µM	–	–	–
CC(C)(C)n1ncc2c(=O)n(Cc3cc(C(F)(F)F)ccc3Cl)cnc21	·	·	·	·	–	–
COC(=O)C1=C(O)/C(=C\c2cc(C)n(-c3ccc(F)cc3)c2C)N=C1C	–	–	–	–	17.8µM	–
CC(C)[C@H]1COCCS(=O)(=O)N1Cc1cccc([N+](=O)[O-])c1	·	·	·	·	–	–
N#CC(C#N)=NNc1ccc(S(=O)(=O)N2CCCCC2)cc1	–	–	–	–	32µM	–
C=C(c1ccc2ccccc2n1)c1cccs1	·	·	·	·	–	–
O=C1NCCCC2c3c(cc(Br)c(O)c3Br)OC12N1CCOCC1 (configuration not stated)	–	–	–	–	16µM	–
Cc1ccc2oc(-c3ccc(C)c(NC(=O)/C=C/c4ccco4)c3)nc2c1	–	–	·	·	31.6µM	–
CCN1CCc2nc(N)sc2C1	–	–	–	–	–	–
NC(=O)CSc1nc2scc(-c3ccco3)c2c(=O)n1-c1ccccc1	–	–	?	–	8.9µM	–
CCCCCCCC/C=C\CCCCCCCC(=O)NCCc1ccc(O)c(O)c1	–	·	·	·	27µM!	?
O=C(CCN1Cc2ccccc2C1)c1ccc2c(c1)OCCO2	–	–	–	–	0.32µM	–
CCSC1(SCC)N=C(N)C2(C#N)C(c3ccc(F)cc3)C12C#N (configuration not stated)	–	?	?	–	32µM	–
CC1CCN(c2cc(N(C)CCO)c([N+](=O)[O-])c3nonc23)CC1	–	–	–	–	45µM	–
O=C1[C@H]2[C@H]3[C@H](O)[C@H](O)C/C(=N/OC[C@@H](O)COCc4ccco4)[C@@H]3CC[C@@H]2C(=O)N1Cc1ccccc1	·	–[15.3 µM]	·	·	·	·
COc1ccc(-n2nc3c(c2NC(=O)C(=O)NCc2ccccc2)CSC3)cc1	–	–	·	·	–	–
O=C1C=CC(=O)N1Cc1ccccc1	–	–	–	·	0.4µM	–
CC1(C)C(=O)OC(C(=O)c2ccc(Cl)cc2)C(C)(C)C1=O (configuration not stated)	–	?	–	–	–	–
O=C(/C=C/c1ccco1)NCc1ccco1	–	–	–	–	70.8µM	–
Cc1cccc(CN2CCC(CNC(=O)Cn3ncc4c([nH]c5ccc(C)cc54)c3=O)CC2)c1	–	–	·	·	–	–
Cc1cccc(C(=O)N=c2c(C#N)cc3c(=O)n4cccc(C)c4nc3n2Cc2ccco2)c1	–	–	–	–	6.3µM	–
Cc1ccc2[nH]c3c(=O)n(CC(=O)N4CCN(c5cccc(C(F)(F)F)c5)CC4)ncc3c2c1	–	–	·	·	–	–
COc1cccc(NC(=O)CSc2nnc(-c3cccc(OC)c3)o2)c1	·	?	·	·	–	–
Cc1ccc(/C=C/C(=O)Nc2ccncc2)o1	–	–	–	–	79.4µM	–
CCCCNC(=O)C(CC)Sc1nnc(-c2cccc(F)c2)c(-c2cccc(F)c2)n1 (configuration not stated)	–	?	·	·	–	–
COc1cc(C=C2C(=O)c3ccccc3C2=O)ccc1O	–	–	–	–	–	–
